TRPML1 agonist: agonists of human TRPML1 channel. 410,000 compounds, 0.12% hits. activation, % (concentration not given with the values). AID 624414. Q9GZU1. TRPML1-expressing cells, Ca2+ dye fluorescence, FDSS; in the data active = activation above about 50%; inconclusive = mostly about 30% to 49%; note: 0% is about no effect
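TRPML1-DL cells, Tet-induced overnight (~16 h, 37 degrees C), loaded 45-90 min at room temperature with Ca8 no-wash calcium dye plus quencher. FDSS fluorescence: 10 s baseline, compound pin-transfer, 110 s agonist read, then EC80 54-4 (4uM final) and 110 s antagonist read.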
TRPV1 PAM: human TRPV1 potentiation; TRPV1-expressing cells, Fluo-8 calcium influx, capsaicin EC20 potentiation; potentiation, % at 8.33 µM; 320,000 compounds, 0.02% hits; in the data active = potentiation above about 80%; inconclusive = between about 30% and that limit; note: 0% is about no effect
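Cells expressing TRPV1 were dye-loaded with Fluo-8 and read kinetically: 10 s baseline, 3 min after compound (agonist portion), then 2 min after EC20 capsaicin (allosteric enhancer portion). Calcium-bound dye fluorescence at 480/520 nm.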
TRPV1 agonist: human TRPV1 agonism | Q8NER1 | TRPV1-expressing cells, Fluo-8 calcium influx, agonist mode | activation, % at 8.33 µM | 320,000 compounds, 0.19% hits | AID 540275; in the data active = activation above about 80%; inconclusive = between about 30% and that limit; note: 0% is about no effect
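TRPV1-expressing cells were cultured overnight at 35.5C and loaded with Fluo-8 calcium dye for 40 to 90 min at room temperature. After a 10 s baseline, compound was added and calcium influx was read kinetically for 3 min (ex 480/em 520 nm).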
TRHR ag: agonists of human TRH receptor; 360,000 compounds, 0.18% hits; P34981; TRHR cells, calcium flux fluo-8, FDSS agonist mode; activation, % at 2 µM; AID 493084; in the data active = activation above about 30%; note: 0% is about no effect
Target sequence (P34981 whole entry, looked up): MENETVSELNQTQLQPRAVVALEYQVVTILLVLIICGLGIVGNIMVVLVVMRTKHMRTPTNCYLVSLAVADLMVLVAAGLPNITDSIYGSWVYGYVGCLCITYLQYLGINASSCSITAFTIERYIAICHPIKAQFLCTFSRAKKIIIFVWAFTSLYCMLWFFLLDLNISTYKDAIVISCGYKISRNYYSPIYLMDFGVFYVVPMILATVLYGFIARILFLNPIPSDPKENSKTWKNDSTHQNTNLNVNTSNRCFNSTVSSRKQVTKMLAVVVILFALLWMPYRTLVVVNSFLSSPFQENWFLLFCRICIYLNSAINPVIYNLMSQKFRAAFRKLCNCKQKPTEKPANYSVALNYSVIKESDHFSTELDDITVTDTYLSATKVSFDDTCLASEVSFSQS
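Agonist-mode FDSS calcium read (Ex 480/Em 530, 1 s cycles) in 1536-well TRHR cells with fluo-8 dye, after 10-cycle baseline and 23 nL compound addition; TRH at EC20 (10 nM final) added afterwards for the enhancer phase.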
TRPML1 inh: inhibitors of human TRPML1 channel; Q9GZU1; 390,000 compounds, 0.02% hits; AID 624415; TRPML1-inducible cells, Ca2+ dye fluorescence, FDSS; hits give low values; inhibition of EC80 agonist-evoked calcium signal; activity change, negative = inhibition, % (concentration not given with the values); in the data active = activity change below about -50%; inconclusive = between about -30% and that limit;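 note: stimulus is agonist 54-4 at its EC80 concentration; % is set by controls: 0 for no effect and ±100 for the full control effect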
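Calcium fluorescence in TRPML1-DL cells induced overnight with Tet: a 110 s read after compound pin addition, then a 110 s antagonist read after challenge with 54-4 at 4 uM final (EC80).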
TRHR enhancer: allosteric enhancers of human TRH receptor; P34981; TRHR cells, fluo-8 calcium fluorescence, EC20 TRH enhancement; enhancement, % at 2 µM; 360,000 compounds, 0.66% hits; AID 493056; in the data active = enhancement above about 30%; note: 0% is about no effect
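TRHR-expressing cells loaded with fluo-8 calcium dye were read kinetically (ex 480/em 530) during compound addition, then stimulated with an EC20 of TRH (10 nM final). Enhancement of the Gq-mediated intracellular calcium response was scored.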
Active calls of the source: *; u = inconclusive; x = no result shown. Shown are actives, neighbours in structure and some others; about 0.96% of the full set was active somewhere.

SMILES	TRPML1 agonist	TRPV1 PAM	TRPV1 agonist	TRHR ag	TRPML1 inh	TRHR enhancer
CN1/C(=C\C=C(/C#N)C(=O)Nc2ccccc2F)C(C)(C)c2ccccc21	u	2.7	u	114.4*	-1.0	19.2
CN1C(=O)Cc2cc(S(=O)(=O)NCc3c(F)cccc3Cl)ccc21	0.0	3.6	2.0	0.1	12.9	1.9
O=C1c2ccccc2-c2onc3ccc(Oc4ccccc4)c1c23	5.5	u	8.7	2.0	-2.9	32.0*
Cc1cc(N/N=C/c2ccccc2)nc(N2CCOCC2)n1	0.7	-13.3	85.5*	0.1	-24.1	0.5
O=C(CCc1ccncc1)N1CCCC(Nc2ccc(F)cc2)C1 (stereo not given)	0.8	-13.0	14.2	-0.4	-8.7	0.3
O=C(Cn1cc(CNC(=O)c2ccccc2)nn1)Nc1cc(C(F)(F)F)ccc1Cl	x	x	x	-3.0	x	1.8
O=[N+]([O-])c1ccccc1/C=C1\C=Cc2ccccc21	-0.2	x	x	x	x	x
O=C(Nc1cccc([N+](=O)[O-])c1)N1CCN(c2ccccc2)CC1	-0.8	-16.9	100.4*	0.5	12.6	-5.7
COCCN1CN=C(Nc2nc3ccccc3o2)NC1	0.4	-8.2	-0.7	0.7	8.3	4.1
c1ccc2nccnc2c1	0.8	x	x	x	x	x
Nc1[nH]c(=O)nc2nnsc12	-0.6	x	x	x	x	x
c1ccc(-c2noc(CSc3nnc(Cc4cccs4)n3-c3ccccc3)n2)cc1	-0.4	-0.4	-1.8	1.0	-0.6	40.2*
N#Cc1ccc(/C=C\c2nccc3c2[nH]c2ccccc23)cc1	4.0	-1.8	90.1*	1.4	-7.2	-2.4
COc1cc2nc(N3CCCN(C)CC3)nc(NC3CCN(C)CC3)c2cc1OC	2.0	x	x	x	x	x
COc1cc2nc(N3CCOCC3)nc(NC(C)C)c2cc1OC	-0.5	x	x	x	x	x
Cc1cc(C)nc(/N=C(\N)Nc2ccc(CC(=O)OC(C)C)cc2)n1	68.4*	-8.4	1.3	12.8	11.7	-8.0
CCOC(=O)C1=C(C)NC(=O)NC1c1ccc2c(c1)OCO2 (stereo not given)	-0.1	1.0	0.4	-2.1	3.2	-2.3
OC(CBr)C[n+]1cc(Br)cc2ccccc21 (stereo not given)	0.5	x	x	x	x	x
CCOC(=O)C1=C(C)NC2=C(C(=O)CCC2)C1c1ccc(O)c(OCC)c1 (stereo not given)	-0.3	-1.5	0.0	-0.2	20.5	34.1*
CC(=O)c1ccc(Nc2nc(N3CCOCC3)nc(N3CCOCC3)n2)cc1	-0.6	-1.4	5.7	0.2	6.2	39.6*
O=C(/C=C/c1ccccc1)C1=C(O)C(=O)N(CCO)C1c1ccc2c(c1)OCO2 (stereo not given)	-0.4	4.0	-1.2	-1.0	28.7	36.2*
O=C(O)[C@H]1CCCC[C@H]1C(=O)Nc1ccc(Nc2ccccc2)cc1	-0.6	6.2	3.1	0.0	2.4	-0.1
O=c1cc(-c2ccccc2)nc2n1Cc1ccccc1-2	2.2	-4.5	5.6	0.6	5.6	31.3*
OC(Cc1ccc2ccccc2n1)c1c(Cl)cccc1Cl (stereo not given)	0.0	x	x	x	x	x
CC(C)(C)OC(=O)NCc1nnc(C(C(=O)OCc2ccccc2)c2ccccc2)s1 (stereo not given)	x	x	x	-0.6	x	0.8
SMILES	TRPML1 agonist	TRPV1 PAM	TRPV1 agonist	TRHR ag	TRPML1 inh	TRHR enhancer
Cc1ccc(S(=O)(=O)Nc2cc(C(F)(F)F)ccc2N2CCOCC2)cc1	u	-0.9	13.2	0.2	11.8	32.9*
COc1ccc(NC(=O)CN(c2ccccc2C)S(C)(=O)=O)c(OC)c1	1.2	2.3	0.3	0.2	-8.5	31.3*
Cc1ccsc1C(=O)NNC(=O)Nc1ccc(Cl)c(Cl)c1	-0.7	7.1	0.2	0.0	-5.1	39.1*
O=C(c1ccnc(Cl)c1)N1CCCC(Nc2ccc(F)cc2)C1 (stereo not given)	0.2	-5.8	9.8	0.5	-13.1	-3.3
CC(C)c1ccc(N(CC(=O)NCc2ccco2)C(=O)CCC(=O)Nc2ccccn2)cc1	0.0	u	-1.3	-0.2	-2.8	39.2*
Cc1cc(N2CCCC(C(=O)Nc3ccc4c(c3)CCC4)C2)n2ncnc2n1 (stereo not given)	0.5	9.6	92.8*	-0.8	-7.8	8.2
